PubChem BioAssay AID813 (Sanford-Burnham Center for Chemical Genomics, 2007)
Out of some 64,000 compounds screened, fewer than 10 were called active.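 How the source made its calls: active means activation factor of at least 2 at 20 µM, relative to controls; inactive means the rest.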 Only a sample is shown.

Molecular target: Alkaline phosphatase, tissue-nonspecific isozyme (Homo sapiens) (UniProt P05186)
Test: stimulation of alkaline phosphatase TNAP activity – biochemical, luminescent, intermediate phosphate acceptor level, primary screen (AID 813)
Settings: purified TNAP, CDP-star luminescence, 100 mM DEA, 30 min; at 20 µM; stronger effect = higher value; scale: 0 levamisole-inhibited, 1 vehicle-only enzyme

Sequence of Alkaline phosphatase, tissue-nonspecific isozyme (Homo sapiens) (P05186 whole entry, looked up): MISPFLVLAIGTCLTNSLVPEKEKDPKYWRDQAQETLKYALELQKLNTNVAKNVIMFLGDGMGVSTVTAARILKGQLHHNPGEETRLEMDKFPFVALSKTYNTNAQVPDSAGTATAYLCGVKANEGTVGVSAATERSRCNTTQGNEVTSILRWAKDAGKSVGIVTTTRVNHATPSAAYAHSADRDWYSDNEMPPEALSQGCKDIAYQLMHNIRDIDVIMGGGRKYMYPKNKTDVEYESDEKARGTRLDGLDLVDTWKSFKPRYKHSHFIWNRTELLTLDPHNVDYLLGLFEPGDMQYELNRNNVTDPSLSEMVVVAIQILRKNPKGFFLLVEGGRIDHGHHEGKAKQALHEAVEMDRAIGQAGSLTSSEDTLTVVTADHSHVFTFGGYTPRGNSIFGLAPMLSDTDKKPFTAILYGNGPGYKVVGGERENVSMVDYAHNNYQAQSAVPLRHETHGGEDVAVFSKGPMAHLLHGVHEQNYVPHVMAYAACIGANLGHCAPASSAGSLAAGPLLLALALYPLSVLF

Activation factor, active:
COc1cccc(N(C(=O)c2ccn[nH]2)C2(C(=O)Nc3c(C)cccc3C)CCCCC2)c1 2.8, OCCCN1c2ccccc2Nc2nnc(-c3ccccc3)cc21 4.3

Activation factor, inactive:
Cc1ccc(S(=O)(=O)c2c(N)n(C)c3nc4ccccc4nc23)cc1 0.9, COc1ccc(S(=O)(=O)N2CCCC(C(=O)Nc3ccc(NC(=O)c4ccccn4)cc3)C2)cc1 (stereo unspecified) 0.8, CCc1nc(C)cn1S(=O)(=O)c1cc(OC)c(C)cc1C 0.9, CCOC(=O)c1sc(NC(=O)c2cc(S(=O)(=O)N3CCOCC3)ccc2C)nc1C 0.9, COCCN1C(=O)c2oc3c(C)cc(C)cc3c(=O)c2C1c1cccc(O)c1 (stereo unspecified) 0.8, O=C(CSC1=Nc2ccccc2C2=NC(c3ccccc3)C(=O)N12)NCC1CCCO1 (stereo unspecified) 0.9, CSCC[C@H](NC(=O)NCc1cccs1)C(=O)O 0.9, CCOc1ccc(N(CC(=O)OC)S(=O)(=O)c2c(C)noc2C)cc1 0.9, Cc1cccc(C2c3c(n(C)c(=O)n(C)c3=O)N=C3c4ccccc4C(=O)C32)c1 (stereo unspecified) 0.8, COc1cccc(N2C(=O)CC(N3CCN(S(=O)(=O)c4ccccc4)CC3)C2=O)c1 (stereo unspecified) 1, Cn1c(=NC(=O)c2ccco2)sc2cccc(F)c21 0.9, COc1cc(C2C(C(=O)c3sc(C)nc3C)=C(O)C(=O)N2CCN(C)C)cc(OC)c1OC (stereo unspecified) 0.9, CCC(=O)N1c2ccc(S(=O)(=O)CCC(=O)N3CCN(c4ccccc4)CC3)cc2CC1C (stereo unspecified) 0.9, CC(C)OCCCNc1nc2c(c(=O)n(Cc3ccccc3F)c(=O)n2C)n1C 0.9, Cc1coc2c(O)cc3c(c12)OC1(N2CCCCC2)C(=O)NCCCC31 (stereo unspecified) 0.9, Cc1ccc(C(=O)Nc2ccccc2C(=O)NC2CCCCC2)cc1S(=O)(=O)N1CCOCC1 0.9, CC1(C)Cc2c(C#N)c(SCc3nc4ccccc4[nH]3)nc(N3CCOCC3)c2CO1 1, CC1(C)Cc2c(sc3nc4n(c(=N)c23)CCCCC4)CO1 0.4, COc1ccc(N2C(=O)C3CCCN3C2c2cc(OC)c(OC)cc2OC)cc1 (stereo unspecified) 0.9, Cc1ccc(O)c(NC(=O)COc2cc(C)ccc2C)c1 0.9, CC1(C)CC(=O)C=C(NC2CC(C)(C)NC(C)(C)C2)C1 0.9, CCCCNC(=O)CSc1nnc(-c2ccco2)n1C 1, O=C(c1cccs1)N1CCN(Cc2ccc3c(c2)OCO3)CC1 1, N#CC1=C(N)OC2=C(C(=O)CCC2)C1C1CC=CCC1 (stereo unspecified) 0.9, Cc1c2cn[nH]c(=O)c2c(C)n1Cc1ccc(F)cc1 0.9, CCOc1cc(/C=N/O)cc(Br)c1OC 0.9, CCN1CCCC1CNC(=O)Cn1cnc2ccc(S(=O)(=O)N3CCC(C)CC3)cc2c1=O (stereo unspecified) 0.9, COc1ccc(C(=O)CSc2nccc(=O)[nH]2)cc1 1, CCCn1c(SCC(N)=O)nnc1C(C)C 0.9, O=C(CN(Cc1ccccc1)C(=O)c1ccc2c(c1)OCCO2)NCc1ccc2c(c1)OCO2 0.9, CC(=O)N=c1ncn(CC(COC(C)=O)OC(C)=O)c2nc[nH]c12 (stereo unspecified) 0.9, NC(=O)CSc1c[nH]c2ccccc12 0.9, CSCCC1NC2(C(=O)Nc3ccc(Cl)cc32)[C@@H]2C(=O)N(C3CCCC3)C(=O)[C@H]12 (stereo partly specified) 0.9, Cc1cc2cc(CNC(=O)c3ccc(S(=O)(=O)N4CCOCC4)cc3)ccc2[nH]1 1, CCC(c1nnnn1Cc1ccco1)N(CCc1ccccc1)Cc1cc2cccc(C)c2[nH]c1=O (stereo unspecified) 0.9, CCOC(=O)n1c(SCC(=O)N(CC)CC)nc2ccccc21 0.9, O=C(OCCO)c1cc(Cl)c(C(=O)OCCO)cc1Cl 0.9, O=C(Nc1c(C(=O)N2CCCCC2)cnn1-c1ccccc1)c1ccco1 1, CCOc1ccc(C(=O)NC2CCN(S(=O)(=O)CC)CC2)cc1 0.9, CC(=O)NCC(=O)N(C)C(C(=O)Nc1ccc2c(c1)OCCO2)c1ccccc1 (stereo unspecified) 1, CSc1nc(O)c(Cc2ccccc2)c(=O)[nH]1 1, CCOc1cc(C)c(Cl)cc1S(=O)(=O)n1nnc2ccccc21 0.9, CC(C)c1cc(C(=O)O)on1 1, Nc1nonc1C(=O)NCCc1ccccc1 0.9, CCOC(=O)c1c(N)c(C#N)nn1-c1ccccc1C(=O)OC 0.8, COc1ccc(C2C3=C(OC(C)=O)c4ccccc4C3=Nc3c2c(=O)n(C)c(=O)n3C)cc1 (stereo unspecified) 0.8, CCN(CC)S(=O)(=O)c1cccc(C(=O)NCC(=O)OCC(=O)NCc2ccccc2)c1 0.9, C=CCn1c(SCC(=O)NC23CC4CC(CC(C4)C2)C3)nc(O)cc1=O 0.9, O=C(CC1(O)C(=O)N(CN2CCOCC2)c2ccccc21)c1ccccc1 (stereo unspecified) 0.9, CC1CN(C(=O)c2ccc3c(c2)OCO3)OC(c2ccccc2)O1 (stereo unspecified) 1, COCCCn1c(CCC(=O)O)ccc1-c1ccc(F)cc1 0.9, CC(CN1CCCCC1)OC(=O)c1ccccc1Cl (stereo unspecified) 1, CCn1cc(C(=O)N2CCN(Cc3ccc4c(c3)OCO4)CC2)c2cc(OC)c(OC)cc2c1=O 0.9, CCOc1cccc(-n2nnnc2-c2ccc(OC)cc2)c1 0.8, COc1ccc(CCn2nnnc2C(c2ccccc2)N2CCN(C)CC2)cc1OC (stereo unspecified) 1, Cc1ccc(C)n1C(Cc1ccccc1)C(=O)O (stereo unspecified) 0.8, O=C1C(C=NCC2CCCO2)=C(O)c2ccccc21 (stereo unspecified) 1, CCC(C)(C)n1nnnc1C(c1ccccc1OC)N1CCSCC1 (stereo unspecified) 0.9, Cc1nn(C)c(C)c1S(=O)(=O)N1CCc2ccccc21 1, CCc1nc2oc3ccccc3c(=O)c2c(=O)n1Cc1ccc(OC)cc1 0.9, CC(C)(C)c1csc(NC2=NS(=O)(=O)c3ccccc32)n1 0.9, COC(=O)c1cc(NC2c3ccccc3C(=O)N2c2ccc(Cl)cn2)cc(C(=O)OC)c1 (stereo unspecified) 0.9, CN(C)/C=C1/C(=O)Nc2ccccc21 0.9, CCOC(=O)C1=C(CNC2CCCCC2)NC(=O)NC1c1cc(C)ccc1C (stereo unspecified) 0.9, O=c1cccc(-c2ccc(Br)cc2)o1 0.9, COc1ccccc1C(=O)Oc1ccc(N2C(=O)CCC2=O)cc1 0.9, CC(C)(C)n1nnc(CCc2nnn(C(C)(C)C)n2)n1 0.9, O=C(CNC(=O)c1ccco1)OCC(=O)c1ccccc1 0.9, Cc1ccc(C)n1-c1ccncc1 0.9, O=C(c1ccccc1)c1ccc(OC(=O)N2CCCC2)cc1 0.9, Cc1ccc(C(=O)O)cc1S(=O)(=O)NCC1CCCO1 (stereo unspecified) 0.9, COc1ccc(C)cc1-n1nnnc1SCC(=O)c1cc(C)n(Cc2ccco2)c1C 0.8, Cc1cc(Nc2cccc(C)c2C)n2ncnc2n1 1, Cc1ccc(S(=O)(=O)NCCN2CCOCC2)cc1C 1, Cc1ccccc1CSc1nnc(-c2cccnc2)n1N 0.9, COc1cc(C(O)c2nc3ccccc3n2C)cc(OC)c1OC (stereo unspecified) 0.9, Fc1cc(F)c2nc(N3CCOCC3)sc2c1 0.9, COC(=O)c1ccccc1NC(=O)C1CCN(S(=O)(=O)c2cc(OC)ccc2OC)CC1 0.9, CCOc1cc(S(=O)(=O)NC2CC(C)(C)NC(C)(C)C2)ccc1F 0.9, Cc1cc(C)cc(N(CC(=O)Nc2c(C)n(C)n(-c3ccccc3)c2=O)S(C)(=O)=O)c1 0.9, Cc1ccnc(N2CCCC(C(=O)Nc3cc(F)ccc3C)C2)n1 (stereo unspecified) 0.9, CCOC(=O)c1cc2occc2n1CC(=O)NC1CCC(C)CC1 (stereo unspecified) 0.9, CN1CCC2(CC1)NC(=O)NC2=O 1, CCn1c(=O)cc(O)c2ccccc21 1, Cc1cc(C(=O)N2CCN(c3ccccn3)CC2)c(C)o1 0.9, Cc1cccc(OCc2nnc(SCC(=O)N3CCN(C(=O)c4ccco4)CC3)n2C)c1C 0.9, CC(=O)N1CCN(CCN=CC2=C(O)CC(C)(C)CC2=O)CC1 0.9, CC(=O)Nc1ccc(S(=O)(=O)N2CCSCC2)cc1 1, CC(=O)Nc1cccc2c1[n+]([O-])c(C)c(C)[n+]2[O-] 1, O=C(CSc1nnc(-c2cccs2)n1Cc1ccco1)c1ccc2c(c1)OCO2 0.9, CCN(CC)CCN1C(=O)C(=O)/C(=C(/O)c2ccc(OC)c(OC)c2)C1c1ccccn1 (stereo unspecified) 1, O=C(NC1CCCCC1)c1ccc2c(=O)n(CC3CCCO3)c(=O)[nH]c2c1 (stereo unspecified) 1, Cc1cc(N2C(=O)C(=O)/C(=C(/O)c3ccc(Cl)cc3)C2c2cccc(Br)c2)no1 (stereo unspecified) 0.8, CCCCn1nc(C(=O)N2CCc3ccccc32)c2ccccc2c1=O 0.9, CC(=O)OC(C(=O)NCCc1ccccc1)c1cccnc1 (stereo unspecified) 1, COc1ccc(S(=O)(=O)N2CCCC(C(=O)N3CCN(C)CC3)C2)cc1C (stereo unspecified) 1, Cc1nn(-c2ccccc2)c2sc(C(=O)N(Cc3ccco3)C(C)C(=O)NC(C)(C)C)cc12 (stereo unspecified) 0.9, CCC1=[N+]([O-])C(C)(/C(C)=N\O)N(O)C1(C)C (stereo unspecified) 1, CC12CN(Cc3ccccc3)CC(C)(CN(Cc3ccccc3)C1)C2=NO 1.2
